High-throughput results from PubChem.
EBV LMP1 NFkB: Epstein-Barr LMP1 NF-kappaB reporter inhibition; hit rate 0.69% among 350,000; inhibition, % at 12.5 µM; LMP1-induced NF-kappaB luciferase reporter cells, luminescence; in the data active means inhibition above about 41%
SRC3 inh: human NCOA3 inhibition; HEK293 GAL4-SRC3 luciferase reporter, luminescence; hit rate 0.17% among 360,000; AID 588352; inhibition, % at 3.6 µM;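 active means inhibition above a per-campaign cutoff, the mean of all compounds plus 3 SD, cut at about 60% in these data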;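 further: higher means less SRC3-driven luciferase light from the GAL4 reporter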
NCOA2 inhibitor: inhibits human steroid receptor coactivator 2. hit rate 0.17% among 370,000. AID 651957. inhibition, % at 9 µM. HEK293 GAL4-SRC2 luciferase reporter, luminescence. Q15596;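 active means inhibition above the mean inhibition of all tested compounds plus 3 SD, set per campaign, cut at about 52% in these data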
NR5A2 inv ag: NR5A2 inverse agonism in reporter assay. AID 602396. inhibition, % at 3.6 µM. HEK293T StAR-luciferase reporter, LRH-1 transfected, 24 h. hit rate 0.13% among 360,000;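 active means inhibition above the mean inhibition of all tested compounds plus 3 SD, cut at about 73% in these data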
NCOA1 inh: inhibitors of human steroid receptor coactivator 1 (SRC1); Q15788; HEK293 GAL4-SRC1 luciferase reporter, luminescence; inhibition, % at 3.6 µM; hit rate 0.12% among 360,000;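 active means inhibition above the campaign mean plus 3 SD, with each screening campaign given its own cutoff, cut at about 60% in these data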
Of the large screens only hits and unclear results are named; the others gave an inactive call. In the library only some 0.78% were active in any assay of this set; here they are far more common.

CCOc1cccc(/C=N/Nc2ccc(S(=O)(=O)N(CC)CC)cn2)c1O	EBV LMP1 NFkB 57.2
Cn1c2ccccc2c(=O)c2cc(C#CC3(O)CCCCC3)ccc21	none
CCCCCCCCn1c2c(c(=N)c3ccccc31)CCC2	SRC3 inh 78.4, NR5A2 inv ag 84.2
Cc1cccc(S(=O)(=O)N2CCCc3ccccc32)c1	EBV LMP1 NFkB 48
C=CCn1c(SCc2ccc3nonc3c2)nnc1-c1cccs1	EBV LMP1 NFkB 71
O=C(CCc1nc(-c2ccccc2)no1)NCC1CCCO1 (configuration not stated)	EBV LMP1 NFkB 74.2
COc1ccc(/C=C/c2cc(-c3ccc(C)cc3)o[n+]2C)cc1	SRC3 inh 71, NR5A2 inv ag 94
Cc1ccc(S(=O)(=O)N[C@H](C(=O)N2CCC(C(=O)N[C@@H](CC(=O)O)C(=O)O)CC2)C(C)C)cc1	EBV LMP1 NFkB 74
CCOC(=O)C1=NOC(C(C)=O)(C(=O)N2CCOCC2)C1 (configuration not stated)	none (no result: EBV LMP1 NFkB, SRC3 inh, NR5A2 inv ag, NCOA1 inh)
Cc1cc2sc3ccc(C#CC4(O)CCCCC4)cc3c(=O)c2cc1C	EBV LMP1 NFkB 78, SRC3 inh 87, NCOA2 inhibitor 82, NR5A2 inv ag 78, NCOA1 inh 88
Cc1ccccc1S(=O)(=O)N1CCC(c2nc3ccccc3o2)CC1	none (no result: EBV LMP1 NFkB, SRC3 inh, NR5A2 inv ag, NCOA1 inh)
CCOc1ccc(-n2c(SCC(=O)Nc3ccccc3-c3ccccc3)nnc2-c2ccccc2)cc1	none (no result: EBV LMP1 NFkB, SRC3 inh, NR5A2 inv ag, NCOA1 inh)
CC(NCc1ccco1)C(=O)N1CCN(c2cccc(C(F)(F)F)c2)CC1 (configuration not stated)	none (no result: EBV LMP1 NFkB, SRC3 inh, NR5A2 inv ag, NCOA1 inh)
Cc1cc(N2CCN(Cc3ccc4c(c3)OCO4)CC2)n2nc(C)nc2n1	none (no result: EBV LMP1 NFkB, SRC3 inh, NR5A2 inv ag, NCOA1 inh)
